This is a sample that favours compounds with a hit; in the whole collection about 18% have one here.
DT40 TDP1 CPT = growth inhibition of DT40 Tdp1-/-;hTDP1 cells with camptothecin (screen for TDP1 inhibitors) | chicken DT40 Tdp1-/-;hTDP1 cells + 20 nM CPT, ATP luminescence, 48 h | Potency, µM (titrated, usually from 46.2 µM), actives largely listed as inhibitors | 12% of 420,000 active | AID 686979; note: nearly all actives have a fitted effect of over 55% in size
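Chicken DT40 Tdp1-/- cells complemented with human TDP1, 400 cells/well, exposed to compounds plus 20 nM camptothecin for at least 48 h at 37 C; viability read as ATP content by CellTiter-Glo luminescence.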
DT40 TDP1 no CPT = qHTS for Inhibitors of human tyrosyl-DNA phosphodiesterase 1 (TDP1): qHTS in cells in absence of CPT | Potency, µM (top dose mostly 46.2 µM), hits mostly inhibitors | 15% of 420,000 active | DT40 Tdp1-/- hTDP1 cells, no CPT, ATP luminescence, 48 h; note: nearly all actives have a fitted effect of over 55% in size
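Chicken DT40 Tdp1-/- cells complemented with human TDP1, screened without camptothecin (DMSO vehicle only), 400 cells/well. Compounds pin-transferred, cells incubated at 37 °C for at least 48 hr. Growth read as ATP-dependent luminescence (CellTiter-Glo, 30 min at RT).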
IL1B secr inh = blocks inflammasome-driven IL-1 beta release; AID 743279; THP-1 LPS/ATP IL-1B secretion, AlphaLISA, 16 h; active compounds read low; activity change, % at 57.5 µM; 4.7% of 360,000 active; in the data active = activity change below about -50%; inconclusive = mostly about -30% to -49%
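THP-1 cells pretreated 1 hr with compounds (up to 57.5 uM final), then stimulated with LPS (250 ng/mL final) plus ATP (1.25 mM final); secreted IL-1B measured by AlphaLISA after 16 hr, decreased signal indicating inhibition.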
TDP1 inh = blocks human tyrosyl-DNA phosphodiesterase 1; Potency, µM (top dose mostly 130 µM), usual class: inhibitors; Q9NUW8; AID 485290; 0.28% of 350,000 active; recombinant TDP1, AlphaScreen DNA substrate cleavage; note: nearly all actives have a fitted effect of over 40% in size
Target sequence (Q9NUW8 whole entry, looked up): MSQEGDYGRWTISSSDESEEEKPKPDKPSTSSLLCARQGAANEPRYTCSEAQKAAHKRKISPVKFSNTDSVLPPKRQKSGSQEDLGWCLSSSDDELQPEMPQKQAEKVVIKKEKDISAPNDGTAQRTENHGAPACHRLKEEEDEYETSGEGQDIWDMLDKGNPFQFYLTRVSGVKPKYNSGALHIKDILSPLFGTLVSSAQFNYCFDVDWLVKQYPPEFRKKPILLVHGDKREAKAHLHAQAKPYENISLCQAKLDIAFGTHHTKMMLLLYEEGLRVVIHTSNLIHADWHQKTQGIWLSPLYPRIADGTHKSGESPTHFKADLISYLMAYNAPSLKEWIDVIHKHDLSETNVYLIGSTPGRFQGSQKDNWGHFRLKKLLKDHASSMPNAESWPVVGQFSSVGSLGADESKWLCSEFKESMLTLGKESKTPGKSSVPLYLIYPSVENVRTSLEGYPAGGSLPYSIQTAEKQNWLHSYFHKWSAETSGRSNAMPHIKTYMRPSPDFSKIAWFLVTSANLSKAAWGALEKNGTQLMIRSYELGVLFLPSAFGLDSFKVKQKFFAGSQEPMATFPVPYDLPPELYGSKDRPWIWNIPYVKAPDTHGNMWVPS
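Here, a 5' biotin and 3' phosphotyrosine-FITC DNA oligonucleotide reports Tdp1 activity: intact substrate bridges AlphaScreen beads, while cleavage leaves a 3' phosphate and drops signal. All incubations at room temperature.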
CtBP-E1A inh = inhibitors of CtBP/E1A interaction | AlphaScreen GST-E1A/His-CtBP binding, 1536-well; active compounds read low | activity change, % (no concentration beside the values) | 0.49% of 340,000 active | AID 651724; in the data active = activity change below about -65%; inconclusive = mostly about -30% to -63%
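In 5 uL wells, 23 nL compound meets equimolar GST-E1A and His-CtBP (5X stock 125 nM each) for 2 h, 37 °C. Beads (5X, 50 ug/mL) then 1 h, 37 °C, dark.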
Six1-Eya2 inh = blocks human Six1 binding to Eya2; AlphaScreen GST-Six1/His-Eya2 binding, biochemical; active compounds read low; Q15475+O00167; AID 651725; 0.56% of 360,000 active; activity change, % (concentration not given with the values); in the data active = activity change below about -65%; inconclusive = mostly about -30% to -63%
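Six1/Eya2 binding was read as AlphaScreen signal after compounds were pinned into GST-Six1 plus His-tagged Eya2 (5X stock 250/500 nM) in pH 8.0 Tris/NaCl/TCEP buffer, beads added, then incubated 1 h, 37 C, dark.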
A number is an active result; - = inactive; ? = inconclusive; . = no result given; [ ] = another dose, or the depositor's remark. Unless noted, calls come from the whole dose curve; as a rule, active = well fitted curve in the direction sought with a large enough effect; inconclusive = small, poorly fitted or top-dose-only effect, or another doubt; inactive = no such curve, though single readings can be large; an effect the other way counts as inactive or inconclusive.

SMILES	DT40 TDP1 CPT	DT40 TDP1 no CPT	IL1B secr inh	TDP1 inh	CtBP-E1A inh	Six1-Eya2 inh
CCN(CC)c1ccc(NC(=O)c2ccccn2)cc1S(=O)(=O)Nc1ccccc1OC	16µM	21µM	-	-	-	?
N#CC(c1ccc(N)cc1)C(CC(=O)c1ccccc1)c1ccccc1 (stereo not drawn)	?	29µM	-	.	-	-
COc1ccc(C(=O)OCCN2CCOCC2)cc1	-	-	-	-	-	-
CC(C)(C)OC(=O)NCCCCCc1nnc(SCc2ccccc2F)o1	?	?	-51.4	-	-	-
CCOC(=O)C1CCCN(Cc2ccc(O)c(OC)c2)C1 (stereo not drawn)	-	-	-	-	-	-
CC(=O)NCCNC(=O)c1cnn(-c2nccc(-c3cc(C)sc3C)n2)c1C	?	-	.	.	.	.
COc1cc2nc(C3CC3)n(NC(=O)c3ccc(F)cc3)c(=O)c2cc1OC	-	-	-	-	-	-
CC1CCc2nn(CC(=O)NCCCN3CCCC3=O)cc2C1 (stereo not drawn)	-	-	-	-	-	-
COc1ccc2nc(C)c(C(N)=O)cc2c1	-	-	-	-	-	-
CC(=O)Nc1ccc(-c2ccnc3c2CC(C)(C(=O)NCCN(C)C)O3)cc1 (stereo not drawn)	-	?	-	.	-	-
CN(c1ncnc2c1c(-c1ccccc1)cn2-c1cccc(Cl)c1)C1CCCCC1	-	-	.	-	.	.
COc1cc(OC)nc(Nc2nc(C(N)Cc3ccccc3)cs2)n1 (stereo not drawn)	?	18.4µM	-	.	-	-
CC(=O)Nc1ccc(C(=O)N/N=C/c2cc(Br)cc(Br)c2O)cc1	12µM	10µM	-	-	?	-65
O=C(/C=C/c1ccccc1[N+](=O)[O-])Oc1ccccc1	.	.	.	-	.	.
CCOc1c(OC(C)=O)ccc(/C=C/c2ccc3cccc(OC)c3n2)c1[N+](=O)[O-]	?	16µM	-	-	-	?
COC(=O)/C=C/c1cc(O)ccc1O	0.73µM	1.2µM	.	-	.	.
CCN(C(=O)c1cc2c(=O)oc3ccccc3c2s1)c1ccccc1F	?	?	.	-	.	.
COc1ccc(N(CCOc2ccccc2)S(=O)(=O)c2ccccc2)cc1	?	16µM	-	-	.	-
CCOc1ccc(CCNC(=O)c2[nH]c(C)c(C(C)=O)c2CC)cc1OCC	18µM	23µM	-	-	-	-
COc1ccc(C[C@H]2c3cc(O)c(OC)cc3CC[N+]2(C)[O-])cc1O (stereo partly drawn)	?	21µM	-	-	-	-
CC(C)CN=C(NS(=O)(=O)c1ccccc1)C(Cl)(Cl)Cl	4.6µM	5.8µM	-	-	-	-
CCOC(=O)c1c(NC(=O)CSc2nnnn2-c2ccc3c(c2)OCCO3)sc(C)c1C	?	?	-	-	-	-
Cc1[nH]n(-c2ccc([N+](=O)[O-])cc2)c(=O)c1C=NCCN1CCN(C(=O)C(C)C)CC1	11.6µM	16.4µM	-	-	.	-
O=C(NCCCN1CCCC1=O)c1cccc(S(=O)(=O)N2CCN(c3ccc(F)cc3)CC2)c1	-	-	-	-	-	-
CC(=O)Nc1ccc(NC(=O)CCCSc2nc3ccccc3s2)cc1	-	-	-	-	-	-
SMILES	DT40 TDP1 CPT	DT40 TDP1 no CPT	IL1B secr inh	TDP1 inh	CtBP-E1A inh	Six1-Eya2 inh
Cc1cc(S(=O)(=O)Nc2ccc(-c3ccc(N4CCCCC4)nn3)cc2)c(C)cc1Cl	13µM	?	.	-	.	.
O=c1oc2c3c4c(cc2s1)CCCN4CCC3	-	-	-	14µM	?	?
CC(C)CC(C(=O)Nc1ccc2c(c1)OCCO2)N1C(=O)c2ccccc2C1=O (stereo not drawn)	-	-	-	-	-	-
CCCCN1CC(c2nc3ccccc3n2CCCCOc2ccc(C)c(C)c2)CC1=O (stereo not drawn)	10µM	7.3µM	.	-	.	.
COc1cc2nc3n(c(=O)c2cc1OC)-c1cc2ccccc2cc1C(=O)NC3CC(C)C (stereo not drawn)	?	?	-	.	-	-
COc1ccc(Nc2cc(C)nc(-n3nc(C)cc3C)n2)cc1Cl	0.366µM	0.146µM	.	-	.	.
COc1cc(C(=O)Nc2ccc(-c3nnc(-c4ccco4)o3)cc2)cc(OC)c1OC	?	?	-	-	-	-
CCc1c(C)nc2ncnn2c1N1CCC(C(=O)NCc2cccs2)CC1	23µM	?	-	-	-	-
Cc1ccc(Nc2cc(C)c(O)c(C)c2)cc1	5.17µM	5.17µM	?	-	-	-
CCN(CC)c1ccc(NC(=O)Nc2cccc3ccccc23)cc1	-	?	-	.	-	-
COc1ccccc1CNc1nc(Nc2ccccc2-n2cccn2)c2sccc2n1	15µM	16µM	-	.	-	-
Cc1ccc(-n2c([S-])c(C(=O)Nc3ccc(OC(F)F)cc3)[n+]3ccc(C(=O)NCCO)cc23)cc1C	-	-	-	-	-	-
CC1(C)N=C(N)N=C(N)N1c1cc(Cl)ccc1Cl	-	?	-	.	-	-
Cc1cc(C)c(NC(=O)CCCn2c(C)c3cnn(-c4ccccc4)c(=O)c3c2C)c(C)c1	?	23.1µM	.	-	.	.
Cc1ccc([N+](=O)[O-])cc1S(=O)(=O)N1CCCC1	-	-	-	-	-	-
O=C(C1CCCCC1)N1CCC(CO)(Cc2ccccc2Cl)CC1	?	21µM	?	-	.	-
COc1ccc(OC)c(N=Cc2c(O)c3ccccc3oc2=O)c1	?	?	-	-	.	-
CCn1c(=O)c2cc(C(=O)N(C)c3ccccc3F)sc2c2ccccc21	?	15µM	-72	-	-	-
COc1ccc(CNC(=O)CN2C(=O)COc3ccc(S(=O)(=O)NC4CCCC4)cc32)cc1	-	-	-	-	-	-
COc1ccc(CN=C2Nc3ccccc3CS2)cc1	?	?	-	-	-	-
O=C(N/N=C/c1cccnc1)c1cc2ccccc2o1	-	-	-	-	.	-
